# The supplement of paper PMC7261846
# Counter-ions that a name gives are not always drawn. ± gives the uncertainty stated by the source.
# System: Candida albicans SNY425 biofilm
# Assay: biofilm OD600 with compound plus antifungal (OD600 (absorbance)); higher = more biofilm remaining
# [1] = assay detail: disruption of 24-h mature biofilm (compound + antifungal for a second 24 h)
# [2] = assay detail: sustained inhibition (compound + antifungal during 90-min adherence and 24-h growth)
SMILES,biofilm OD600 [1],biofilm OD600 [2]
CC(C)CCNC(=O)[C@H](CC(C)C)NC(=O)[C@H]1O[C@@H]1C(=O)O + OC(Cn1cncn1)(Cn1cncn1)c1ccc(F)cc1F [fluconazole] (first compound 12.5 µM),0.25 ± 0.0093,0.143 ± 0.008
CC(NC(=O)C(Cc1ccccc1)NC(=O)OCc1ccccc1)C(=O)CF (configuration not stated) + C[C@@H]1[C@H](O)[C@@H](C)/C=C/C=C/C=C/C=C/C=C/C=C/C=C/[C@H](O[C@@H]2O[C@H](C)[C@@H](O)[C@H](N)[C@@H]2O)C[C@@H]2O[C@](O)(C[C@@H](O)C[C@@H](O)[C@H](O)CC[C@@H](O)C[C@@H](O)CC(=O)O[C@H]1C)C[C@H](O)[C@H]2C(=O)O [amphotericin B] (first compound 12.5 µM),0.307 ± 0.0094,0.185 ± 0.005
COC(=O)N[C@H](C(=O)N[C@@H](Cc1ccccc1)[C@@H](O)CN(Cc1ccc(-c2ccccn2)cc1)NC(=O)[C@@H](NC(=O)OC)C(C)(C)C)C(C)(C)C [atazanavir] + OC(Cn1cncn1)(Cn1cncn1)c1ccc(F)cc1F [fluconazole] (first compound 12.5 µM),0.267 ± 0.012,0.173 ± 0.0039
CC(C)(C)NC(=O)[C@@H]1CN(Cc2cccnc2)CCN1C[C@@H](O)C[C@@H](Cc1ccccc1)C(=O)N[C@H]1c2ccccc2C[C@H]1O [indinavir] + CC[C@H](C)C[C@H](C)CCCCCCCCC(=O)N[C@H]1C[C@@H](O)[C@@H](NCCN)NC(=O)[C@@H]2[C@@H](O)CCN2C(=O)[C@H]([C@H](O)CCN)NC(=O)[C@H]([C@H](O)[C@@H](O)c2ccc(O)cc2)NC(=O)[C@@H]2C[C@@H](O)CN2C(=O)[C@H]([C@@H](C)O)NC1=O [caspofungin] (first compound 12.5 µM),0.227 ± 0.0078,0.207 ± 0.011
CC(C)C[C@H](NC(=O)[C@@H](O)[C@H](N)Cc1ccccc1)C(=O)O [Bestatin·HCl] + OC(Cn1cncn1)(Cn1cncn1)c1ccc(F)cc1F [fluconazole] (first compound 12.5 µM),0.284 ± 0.013,0.163 ± 0.011
Cc1cccc(C)c1OCC(=O)N[C@@H](Cc1ccccc1)[C@@H](O)C[C@H](Cc1ccccc1)NC(=O)[C@H](C(C)C)N1CCCNC1=O [lopinavir] + C[C@@H]1[C@H](O)[C@@H](C)/C=C/C=C/C=C/C=C/C=C/C=C/C=C/[C@H](O[C@@H]2O[C@H](C)[C@@H](O)[C@H](N)[C@@H]2O)C[C@@H]2O[C@](O)(C[C@@H](O)C[C@@H](O)[C@H](O)CC[C@@H](O)C[C@@H](O)CC(=O)O[C@H]1C)C[C@H](O)[C@H]2C(=O)O [amphotericin B] (first compound 12.5 µM),0.246 ± 0.0051,0.14 ± 0.015
Cc1ccc(S(=O)(=O)N[C@@H](Cc2ccccc2)C(=O)CCl)cc1 + OC(Cn1cncn1)(Cn1cncn1)c1ccc(F)cc1F [fluconazole] (first compound 4 µM),0.241 ± 0.01,0.0966 ± 0.012
CC(C)CCNC(=O)[C@H](CC(C)C)NC(=O)[C@H]1O[C@@H]1C(=O)O + CC[C@H](C)C[C@H](C)CCCCCCCCC(=O)N[C@H]1C[C@@H](O)[C@@H](NCCN)NC(=O)[C@@H]2[C@@H](O)CCN2C(=O)[C@H]([C@H](O)CCN)NC(=O)[C@H]([C@H](O)[C@@H](O)c2ccc(O)cc2)NC(=O)[C@@H]2C[C@@H](O)CN2C(=O)[C@H]([C@@H](C)O)NC1=O [caspofungin] (first compound 12.5 µM),0.268 ± 0.0056,0.17 ± 0.01
Cc1c(O)cccc1C(=O)N[C@@H](CSc1ccccc1)[C@H](O)CN1C[C@H]2CCCC[C@H]2C[C@H]1C(=O)NC(C)(C)C [nelfinavir] + OC(Cn1cncn1)(Cn1cncn1)c1ccc(F)cc1F [fluconazole] (first compound 12.5 µM),0.255 ± 0.0099,0.121 ± 0.018
CNC(=O)[C@H](Cc1c[nH]c2ccccc12)NC(=O)[C@@H](CC(=O)NO)CC(C)C + C[C@@H]1[C@H](O)[C@@H](C)/C=C/C=C/C=C/C=C/C=C/C=C/C=C/[C@H](O[C@@H]2O[C@H](C)[C@@H](O)[C@H](N)[C@@H]2O)C[C@@H]2O[C@](O)(C[C@@H](O)C[C@@H](O)[C@H](O)CC[C@@H](O)C[C@@H](O)CC(=O)O[C@H]1C)C[C@H](O)[C@H]2C(=O)O [amphotericin B] (first compound 12.5 µM),0.281 ± 0.01,0.194 ± 0.0098
COC(=O)N[C@H](C(=O)N[C@@H](Cc1ccccc1)[C@@H](O)CN(Cc1ccc(-c2ccccn2)cc1)NC(=O)[C@@H](NC(=O)OC)C(C)(C)C)C(C)(C)C [atazanavir] + CC[C@H](C)C[C@H](C)CCCCCCCCC(=O)N[C@H]1C[C@@H](O)[C@@H](NCCN)NC(=O)[C@@H]2[C@@H](O)CCN2C(=O)[C@H]([C@H](O)CCN)NC(=O)[C@H]([C@H](O)[C@@H](O)c2ccc(O)cc2)NC(=O)[C@@H]2C[C@@H](O)CN2C(=O)[C@H]([C@@H](C)O)NC1=O [caspofungin] (first compound 12.5 µM),0.203 ± 0.0059,0.201 ± 0.013
CCCCCCCCCC(=O)N[C@@H](CCCN=C(N)N)C(=O)N[C@H](C(=O)N[C@@H](CCCCN)C(=O)N[C@@H](CCCN=C(N)N)C(=O)CCl)C(C)C + OC(Cn1cncn1)(Cn1cncn1)c1ccc(F)cc1F [fluconazole] (first compound 4 µM),0.267 ± 0.0072,0.108 ± 0.005
CNC(=O)[C@H](Cc1c[nH]c2ccccc12)NC(=O)[C@@H](CC(=O)NO)CC(C)C + OC(Cn1cncn1)(Cn1cncn1)c1ccc(F)cc1F [fluconazole] (first compound 12.5 µM),0.272 ± 0.014,0.158 ± 0.0086
CC[C@H](C)[C@H](N)C(=O)N1CCSC1 [P32/98 hemifumarate salt] + OC(Cn1cncn1)(Cn1cncn1)c1ccc(F)cc1F [fluconazole] (first compound 12.5 µM),0.249 ± 0.0087,0.128 ± 0.0045
Cc1c(O)cccc1C(=O)N[C@@H](CSc1ccccc1)[C@H](O)CN1C[C@H]2CCCC[C@H]2C[C@H]1C(=O)NC(C)(C)C [nelfinavir] + CC[C@H](C)C[C@H](C)CCCCCCCCC(=O)N[C@H]1C[C@@H](O)[C@@H](NCCN)NC(=O)[C@@H]2[C@@H](O)CCN2C(=O)[C@H]([C@H](O)CCN)NC(=O)[C@H]([C@H](O)[C@@H](O)c2ccc(O)cc2)NC(=O)[C@@H]2C[C@@H](O)CN2C(=O)[C@H]([C@@H](C)O)NC1=O [caspofungin] (first compound 12.5 µM),0.17 ± 0.0053,0.127 ± 0.019
CCOC(=O)c1ccc(OC(=O)CCCCCNC(=N)N)cc1 [Gabexate mesylate] + CC[C@H](C)C[C@H](C)CCCCCCCCC(=O)N[C@H]1C[C@@H](O)[C@@H](NCCN)NC(=O)[C@@H]2[C@@H](O)CCN2C(=O)[C@H]([C@H](O)CCN)NC(=O)[C@H]([C@H](O)[C@@H](O)c2ccc(O)cc2)NC(=O)[C@@H]2C[C@@H](O)CN2C(=O)[C@H]([C@@H](C)O)NC1=O [caspofungin] (first compound 12.5 µM),0.26 ± 0.0083,0.181 ± 0.006
CC(C)(C)NC(=O)[C@@H]1C[C@@H]2CCCC[C@@H]2CN1C[C@@H](O)[C@H](Cc1ccccc1)NC(=O)[C@H](CC(N)=O)NC(=O)c1ccc2ccccc2n1 [saquinavir] + CC[C@H](C)C[C@H](C)CCCCCCCCC(=O)N[C@H]1C[C@@H](O)[C@@H](NCCN)NC(=O)[C@@H]2[C@@H](O)CCN2C(=O)[C@H]([C@H](O)CCN)NC(=O)[C@H]([C@H](O)[C@@H](O)c2ccc(O)cc2)NC(=O)[C@@H]2C[C@@H](O)CN2C(=O)[C@H]([C@@H](C)O)NC1=O [caspofungin] (first compound 12.5 µM),0.148 ± 0.0056,0.042 ± 0.0016
NC(N)=NCCC[C@H](NC(=O)[C@@H]1CCCN1C(=O)[C@H](N)Cc1ccccc1)C(=O)CCl + CC[C@H](C)C[C@H](C)CCCCCCCCC(=O)N[C@H]1C[C@@H](O)[C@@H](NCCN)NC(=O)[C@@H]2[C@@H](O)CCN2C(=O)[C@H]([C@H](O)CCN)NC(=O)[C@H]([C@H](O)[C@@H](O)c2ccc(O)cc2)NC(=O)[C@@H]2C[C@@H](O)CN2C(=O)[C@H]([C@@H](C)O)NC1=O [caspofungin] (first compound 12.5 µM),0.274 ± 0.0098,0.189 ± 0.011
CCOC(=O)[C@H](CCc1ccccc1)N[C@@H](C)C(=O)N1CCC[C@H]1C(=O)O [Enalapril] + CC[C@H](C)C[C@H](C)CCCCCCCCC(=O)N[C@H]1C[C@@H](O)[C@@H](NCCN)NC(=O)[C@@H]2[C@@H](O)CCN2C(=O)[C@H]([C@H](O)CCN)NC(=O)[C@H]([C@H](O)[C@@H](O)c2ccc(O)cc2)NC(=O)[C@@H]2C[C@@H](O)CN2C(=O)[C@H]([C@@H](C)O)NC1=O [caspofungin] (first compound 12.5 µM),0.266 ± 0.012,0.207 ± 0.011
CC(C)CC(=O)N[C@H](C(=O)N[C@H](C(=O)N[C@@H](CC(C)C)[C@@H](O)CC(=O)N[C@@H](C)C(=O)N[C@@H](CC(C)C)[C@@H](O)CC(=O)O)C(C)C)C(C)C [Pepstatin A] + OC(Cn1cncn1)(Cn1cncn1)c1ccc(F)cc1F [fluconazole] (first compound 12.5 µM),0.255 ± 0.007,0.144 ± 0.0099
CCC(C)[C@H](NS(=O)(=O)c1cccc2ccccc12)C(=O)N[C@H](C=O)Cc1c[nH]c2ccccc12 (some centres not stated) + OC(Cn1cncn1)(Cn1cncn1)c1ccc(F)cc1F [fluconazole] (first compound 12.5 µM),0.249 ± 0.0046,0.14 ± 0.0069
